# Assay outcomes deposited in PubChem by several laboratories.
# Most compounds without a hit are left out; they make up all but 2.4% or so of the library.
# NOD2-RIPK2 inh – NOD2-RIPK2 binding disruptors in cells, primary screen, fluorescence, CHO cells, BLA complementation; Receptor-interacting serine/threonine-protein kinase 2 (Homo sapiens), O43353; CCF4 ratio; inhibition, % at 4.98 µM; actives 0.38% (n = 360,000); AID 624267, 2012; in the data active = inhibition above about 21%;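 note: 0% = vehicle only and 100% = reference blocker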
# m5-HT2A agonist – mouse Htr2a agonists via beta-arrestin recruitment, primary screen, cell-based, luminescence. activation, % at 7.6 µM. actives 0.66% (n = 360,000). CHO-K1 mHTR2A beta-arrestin complementation; percent of 30 µM serotonin response. 5-hydroxytryptamine receptor 2A (Mus musculus), P35363;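 active = activation above a run cutoff, the mean activation of all tested compounds plus 3 SD, cut at about 14% in these data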;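 note: 0% = plate median of compound wells and 100% = 30 µM serotonin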
# ANO1 activ – TMEM16A chloride channel activators or potentiators, primary screen, cell-based, HTS. Anoctamin-1 (Mus musculus), Q8BHY3. HEK293 TMEM16A/YFP-H148Q/I152L, iodide quench fluorescence; active compounds read low. B-score at 10 µM. actives 0.3% (n = 340,000);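 active = fluorescence-ratio B-score plate-corrected deviation score at least 3 library SD below zero, with starting fluorescence score within 5 deviations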;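 note: channel opened by trigger with iodide after compound preincubation; score built on the fluorescence ratio of max minus min over baseline; more negative score means more quench and so TMEM16A activation or potentiation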
# TLR4 MyD88 comp – inhibitors of TLR4-MyD88 association in cells, primary screen, cell-based, HeLa CL3-4, BLA complementation, FRET ratio | Toll-like receptor 4 (Homo sapiens) + Myeloid differentiation primary response protein … | HeLa CL3-4 TLR4/MyD88 BLA complementation | inhibition, % at 8.4 µM | actives 0.18% (n = 200,000) | AID 861, 2007; in the data active = inhibition above about 25%;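 note: 0% = vehicle and 100% = reference inhibitor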
# ANO1 block – TMEM16A chloride channel inhibitors, primary screen, cell-based, HTS; HEK293 TMEM16A/YFP iodide influx fluorescence, ionomycin; normalized B-score (activity score, 25-100; higher = stronger inhibition) at 10 µM; actives 1.2% (n = 310,000);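 active = ratio plate-corrected score three or more library SD toward inhibition, starting fluorescence score within five deviations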;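 note: score derived from kinetic fluorescence span divided by baseline fluorescence per well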
# TLR9-MyD88 inh – inhibitors of TLR9-MyD88 association in cells, primary screen, cell-based, CHO, BLA complementation, fluorescence; inhibition, % at 4.98 µM; Toll-like receptor 9 (Homo sapiens) + Myeloid differentiation primary response protein …; actives 0.21% (n = 340,000); CCF4 FRET ratio;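 active = inhibition above the mean over all tested compounds plus 3 SD, cut at about 21% in these data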;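 note: 0% = DMSO only wells and 100% = clavulanate BLA inhibitor control wells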
# An asterisk follows results filed as active; i = inactive; nt = not tested or not shown.
SMILES,NOD2-RIPK2 inh,m5-HT2A agonist,ANO1 activ,TLR4 MyD88 comp,ANO1 block,TLR9-MyD88 inh
Cc1ccc(/C=C2/C(=O)ON=C2c2ccccc2)o1,-4,-4,i,nt,25*,-3
COCCNC(=S)N(CCc1c(C)[nH]c2ccc(F)cc12)Cc1cccs1,-6,5,i,-9,i,2
CCOc1ccc(NS(=O)(=O)c2ccc(C(=O)N(C)CC(=O)Nc3cccc(OC)c3)cc2)cc1,-5,0,i,nt,nt,4
Cc1cc(C)c(NS(=O)(=O)c2ccc3c(c2)n(C)c(=O)n3C)c(C)c1,-3,-2,i,nt,i,2
Cc1cccc(N2C(=O)c3ccc(C(=O)Nc4ccccn4)cc3C2=O)c1,-5,6,i,nt,i,-16
CC(C)C[C@H]1CN=C(Nc2ccccc2)N1CC1CCC(C(C)(C)C)CC1 (some centres not stated),1,0,i,nt,100*,-2
COc1cc(NC(=O)c2cc3ccccc3cc2O)c(OC)cc1Cl,18,21*,i,nt,i,6
O=C(Nc1ccccc1F)N1CCCC1c1cccnc1 (configuration not stated),-7,-1,i,nt,i,-4
Cc1csc2ncnc(N3CCN(S(=O)(=O)c4cccc(C(F)(F)F)c4)CC3)c12,-2,-5,i,nt,100*,3
Cc1c(NC(=S)NC(=O)c2ccc(COc3ccccc3)cc2)cccc1C(=O)O,-8,-3,i,nt,i,-12
O=S(=O)(N/N=C1/CC(c2ccccc2)Oc2ccccc21)c1ccc(Br)cc1 (configuration not stated),-5,-2,i,12,25*,4
O=C(c1ccccc1C(=O)N(c1ccccc1)c1ccccc1)N1CCCCC1,0,0,i,-6,i,-11
C=C(C)c1cccc(C(C)(C)NC(=O)N2CCN(CC)CC2)c1,0,4,i,1,i,-4
C=CCNC1=C(Cl)C(=O)N(Cc2ccccc2)C1=O,-5,9,i,nt,i,4
Cc1csc2nc(CSc3nc4ccccc4o3)c(Br)n12,6,-2,i,10,25*,-11
O=C(NNC(=O)c1cc(-c2ccccc2)nc2ccccc12)Nc1cccc(Cl)c1,-1,-3,i,-12,100*,-9
O=S(=O)(N/N=C/c1ccc(F)cc1)c1ccccc1,9,2,i,-9,25*,11
CCOc1ccc(CNC(=O)C(C)n2ccc3cc(S(=O)(=O)N4CCCC4)ccc32)cc1 (configuration not stated),4,8,i,nt,i,9
CC(=O)c1cccc(NC(=S)NNC(=O)c2ccc(C)c([N+](=O)[O-])c2)c1,-16,6,i,0,i,1
CC(C)NC(=O)c1sc2nc(-c3cccs3)cc(-c3cccs3)c2c1N,nt,nt,nt,5,i,nt
COc1ccc(N2CCN(C(=O)CN3CCN(c4nc(-c5ccc(F)cc5)cs4)CC3)CC2)cc1,-7,3,i,15,25*,11
Cc1ccccc1NC(=O)c1ccccc1O,13,5,i,-16,25*,1
C[C@H](CO)N1C[C@H](C)[C@@H](CN(C)C(=O)c2ccccc2)Oc2cc(C#C[C@@H](C)O)ccc2S1(=O)=O,-6,9,nt,nt,nt,5
Cc1ccc(NS(=O)(=O)c2cc(N)ccc2Cl)c(C)c1,0,-2,i,nt,i,-6
CN(C)/C=N/c1nc2nccc(-c3ccc(F)cc3)n2n1,-1,2,i,-1,i,1
SMILES,NOD2-RIPK2 inh,m5-HT2A agonist,ANO1 activ,TLR4 MyD88 comp,ANO1 block,TLR9-MyD88 inh
CCOC(=O)N1CCN(C(=O)c2cc3cc(OC)c(OC)cc3[nH]2)CC1,2,2,i,nt,i,3
O=C(NCc1cccnc1)NC1(c2ccccc2)CC1,-17,20*,i,-4,i,15
CCOC(=O)N1CCN(Cc2cc(=O)oc3cc4c(cc23)CCC4)CC1,-14,-3,-14*,-8,i,-6
O=C(CCCc1nc(-c2ccccc2)no1)Nc1cccnc1,-11,9,i,1,i,-5
O=[N+]([O-])c1ccc(S(=O)(=O)NCC(c2ccco2)N2CCc3ccccc3C2)cc1 (configuration not stated),-9,0,i,nt,i,1
COC(=O)c1ccc(CN2CCc3ccc(NC(=O)c4ccncc4)cc3C2)cc1,-6,-1,i,nt,100*,-4
CCOc1ccc(C(=S)NC2CCCCC2)cc1OCC,-5,1,-6.5*,nt,i,-8
CCC(=O)N1c2ccc(S(=O)(=O)CCC(=O)Nc3ccc(OC)cc3OC)cc2CC1C (configuration not stated),7,0,-42*,nt,i,12
O=C(NC(NC(=S)Nc1ccc(Cl)cc1Cl)C(Cl)(Cl)Cl)c1cccc([N+](=O)[O-])c1 (configuration not stated),-5,0,i,10,100*,-7
FC(F)(F)c1ccc(Cl)c(NC(=S)N/N=C/c2ccccc2Cl)c1,-10,-1,i,nt,i,nt
Cc1cc(CNC(=O)CC2C(=O)NCCN2Cc2ccc(-c3ccccc3)cc2)nn1C (configuration not stated),-7,1,i,1,i,6
COc1ccc(C2=NOC(C(=O)NC(C)C)C2)cc1 (configuration not stated),4,3,i,2,i,-10
COc1cccc(-c2nn(C)c3sc(C(=O)N4CCN(c5ccccn5)CC4)cc23)c1,3,-2,i,10,25*,-16
CN(C)S(=O)(=O)c1cccc(COc2ncnc3c(Cl)cc(Cl)cc23)c1,-2,1,-9.5*,nt,i,-3
CC(C)(C)c1ccc(C(=O)NCCC(=O)N2CCN(c3ncccn3)CC2)cc1,-3,17*,i,-12,100*,-54
CCc1nnc(NS(=O)(=O)c2ccc(NC(=S)NC(=O)/C=C/c3ccc(C(C)C)cc3)cc2)s1,3,1,i,3,100*,-4
